Test results taken from the emibetuzumab library of Makowski et al. (2022).
Some of the results follow. The true hit rate is not given.

B1: VH:VL chains; a variant is named by its letters at X, in order (parent)
chain 1: QVQLVQSGAEVKKPGASVKVSCKASGYTFTDYXMHWVRQAPGQGLEWMGXVNPNXXXTTYNQKFEGRVTMTTDTSTSTAYMELRSLRSDDTAVYYCARXNXLDXWGQGTTVTVSS
chain 2: DIQMTQSPSSLSASVGDRVTITCSVSSSVSSIYLHWYQQKPGKAPKLLIYSTSNLASGVPSRFSGSGSGTDFTLTISSLQPEDFATYYCQVYSGYPLTFGGGTKVEIK

Variants of: B1
Assay: yeast display scFab, FACS + sequencing
Conditions: with MET
Procedure, shortened: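 Round-3 sorted and input populations from a heavy-chain CDR mutant scFab yeast library were deep sequenced in two replicates. Sorting used FACS on cells labelled for 3 h at room temperature with 1 nM HGFR-Fc and anti-Myc in PBSB with 1% milk, keeping the top 50% antigen-positive cells. Any sequence seen in both antigen-positive samples was called a binder, while one seen only in the input was called a non-binder.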
For FRGRGDVV, the antigen binding call was “binds”. In the case of FRGKADVD, the antigen binding call is reported as “no binding”. With YRGRGVSS the antigen binding call was “binds”. In the case of DGGRGDVV, the antigen binding call is reported as “no binding”. For AATTSFVV, the antigen binding call was “no binding”. FRGRGSVD was tested, and the antigen binding call was “binds”. In the case of FRGRSYVD, the antigen binding call is reported as “no binding”. With YRGKGVGD the antigen binding call was “binds”. With AATTDAGD the antigen binding call was “no binding”. With DGAKGDGV the antigen binding call was “no binding”. For ARTRTAWY, the antigen binding call was “no binding”. For ARRRGAWY, the antigen binding call was “binds”. SRRRGAWY was tested, and the antigen binding call was “binds”. SKGRADVY was tested, and the antigen binding call was “no binding”. FRGRGALY was tested, and the antigen binding call was “binds”. YRGRGSVY was tested, and the antigen binding call was “binds”. For YKGRGSVY, the antigen binding call was “binds”. In the case of VKGRTSVY, the antigen binding call is reported as “no binding”. SKGRSDVY was tested, and the antigen binding call was “no binding”. For SKGRGAVY, the antigen binding call was “binds”. With YTEAADGA the antigen binding call was “no binding”. VRAGADWY was tested, and the antigen binding call was “no binding”. In the case of VAKKNASF, the antigen binding call is reported as “no binding”. In the case of FKGGGAVY, the antigen binding call is reported as “no binding”. With FRGRDSGY the antigen binding call was “binds”. For FKEAGAVY, the antigen binding call was “no binding”. For FRGRDYGY, the antigen binding call was “no binding”. In the case of YKGRGFVY, the antigen binding call is reported as “no binding”. YRGRGFVY was tested, and the antigen binding call was “binds”. For FKGRGAVY, the antigen binding call was “binds”. For FRGRDALY, the antigen binding call was “binds”. FRTRDSGY chain 1 V68I was tested, and the antigen binding call was “no binding”. ARAGSFWA was tested, and the antigen binding call was “no binding”. With FRGGSVGY the antigen binding call was “no binding”. For FTEGDSGY, the antigen binding call was “no binding”. With FRTEGSGY the antigen binding call was “binds”. In the case of YKGRGSVD, the antigen binding call is reported as “binds”. For FRGGSAVY, the antigen binding call was “binds”. For FRGRGAVY, the antigen binding call was “binds”. With YAGRGDVY the antigen binding call was “no binding”. With YRGRGVVY the antigen binding call was “binds”. For YRGANVVY, the antigen binding call was “no binding”. For FRGRGSVY, the antigen binding call was “binds”. With AGRGADLS the antigen binding call was “no binding”. With YKGAAFWA the antigen binding call was “no binding”. In the case of YRGAGAWA, the antigen binding call is reported as “binds”. In the case of YKGAGAWA, the antigen binding call is reported as “binds”. With YTGTSAWA the antigen binding call was “no binding”. For VEGGGYSV, the antigen binding call was “no binding”. In the case of YRARGSSS, the antigen binding call is reported as “binds”. With YKARTSSS the antigen binding call was “binds”. For YKARGSSS, the antigen binding call was “binds”. For DAARGSSV, the antigen binding call was “no binding”. FGAAAVGD was tested, and the antigen binding call was “no binding”. With YKEEDDAV the antigen binding call was “no binding”. In the case of YRAKGAAV, the antigen binding call is reported as “binds”. In the case of YKAKGSAV, the antigen binding call is reported as “binds”. For YRAKGSAV, the antigen binding call was “binds”. YRARGSAV was tested, and the antigen binding call was “binds”. With YKTRDDAV the antigen binding call was “no binding”. For VEERDAVA, the antigen binding call was “no binding”. VEGTSDGD was tested, and the antigen binding call was “no binding”. In the case of VAGTGDVA, the antigen binding call is reported as “no binding”. YTKKTFSY was tested, and the antigen binding call was “no binding”. For VKGRADLY, the antigen binding call was “no binding”. With YRARSSLY the antigen binding call was “binds”. With YRGRASLY the antigen binding call was “binds”. With YRGEAFLY the antigen binding call was “no binding”. YRGRSSLY was tested, and the antigen binding call was “binds”. For YGGRADVY, the antigen binding call was “no binding”. In the case of VAATGVSD, the antigen binding call is reported as “no binding”. For SGEGNSWA, the antigen binding call was “no binding”. With VKREASVV the antigen binding call was “no binding”. With YRGRASVV the antigen binding call was “binds”. In the case of YKRGGAVV, the antigen binding call is reported as “binds”. YAGRADVV was tested, and the antigen binding call was “no binding”. For DARGGAVV, the antigen binding call was “no binding”. With YKGAGDVV the antigen binding call was “no binding”. For FKTKDSVV, the antigen binding call was “no binding”. For FRRGSSVV, the antigen binding call was “binds”. With YKRGSSVV the antigen binding call was “binds”. DGGENDVF was tested, and the antigen binding call was “no binding”. For DTTKGDVA, the antigen binding call was “no binding”. DAARGDVV was tested, and the antigen binding call was “no binding”. For VRGRSDWV, the antigen binding call was “no binding”. In the case of VRRGSSVV, the antigen binding call is reported as “binds”. For VRAEASVV, the antigen binding call was “no binding”. With VRGRSSVV the antigen binding call was “binds”. For VRGRDDVV, the antigen binding call was “no binding”. For YRRGSSVV, the antigen binding call was “binds”. With VATGDDWV the antigen binding call was “no binding”. With SKGRSDVS the antigen binding call was “no binding”. In the case of YRAGTAVD, the antigen binding call is reported as “binds”. In the case of YRAGTAVS, the antigen binding call is reported as “binds”. In the case of DRAGDAVD, the antigen binding call is reported as “no binding”. For DRAGDAVS, the antigen binding call was “no binding”. SAARDFWV was tested, and the antigen binding call was “no binding”. DKEGGDLA was tested, and the antigen binding call was “no binding”. In the case of YRKGSSVD, the antigen binding call is reported as “binds”. With YRKGASVD the antigen binding call was “binds”. ATGGDDGF was tested, and the antigen binding call was “no binding”. With DTTGSDWA the antigen binding call was “no binding”. SERRSSAF was tested, and the antigen binding call was “no binding”. In the case of YRRGGAAF, the antigen binding call is reported as “binds”. For YRKGASAF, the antigen binding call was “binds”. With YERRSSAF the antigen binding call was “binds”. For VRRRGSAF, the antigen binding call was “binds”. For DERRSSAF, the antigen binding call was “no binding”.
